T_cruzi_growth-1: T. cruzi proliferation inhibition. T. cruzi beta-gal in NIH3T3, GalScreen luminescence, 90 h. AID 624255. 77,000 tested, 5.9% active. inhibition, % at 8.34 µM;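 active means mean inhibition above about 93%, with at least 55% of replicates each passing it, limit read from the data, passing the limit was not always enough; inconclusive means only one of those two conditions holds; inactive means neither condition holds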
C_diff_growth: inhibitors of Clostridium difficile growth; Clostridium difficile clinical isolate growth, OD600, 24 h; stronger effect = lower value; growth activity, negative = inhibition, % at 16 µg/mL (by protocol); 86,000 tested, 0.25% active;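 active means mean growth activity at or below -80% and every replicate also at or below -80%; inconclusive means mean at or below -80% but some replicate above -80%; inactive means mean growth activity above -80%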;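 further: 0% = DMSO wells and -100% = levofloxacin 16 µg/mL wells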
Pf_Dd2_growth: inhibitors of Plasmodium falciparum Dd2 growth; AID 1159554; activity change, % at 10 µM; 94,000 tested, 2.3% active; P. falciparum Dd2 growth, SYBR Green, 72 h; stronger effect = lower value; in the data active means activity change below about -80%; inconclusive means no clear call, values can overlap the other calls
T_cruzi_growth-2: Trypanosoma cruzi proliferation inhibition | 5,600 tested, 72% active | inhibition, % at 8.35 µM | shares compounds with T_cruzi_growth-1 | AID 651739 | T. cruzi beta-gal in NIH3T3, GalScreen luminescence, 90 h;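 active means mean replicate inhibition above about 95% and at least 55% of replicates individually reaching it, limit read from the data; inconclusive means only one of the two criteria is met; inactive means neither criterion is met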
T_cruzi_growth-3: Trypanosoma cruzi proliferation inhibition. shares compounds with T_cruzi_growth-1. 5,600 tested, 21% active. inhibition, % at 2.09 µM. T. cruzi beta-gal in NIH3T3, GalScreen luminescence, 90 h;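 active means mean inhibition above about 95%, with at least 55% of replicates also reaching it, limit read from the data; inconclusive means meets just one of the two conditions; inactive means meets neither condition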;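 further: plate controls were neutral control median for no effect and positive control median for full effect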
NIH3T3_tox: NIH/3T3 (mouse) viability loss; shares compounds with T_cruzi_growth-1; NIH/3T3 viability, CellTiter-Glo ATP luminescence, 90 h; cytotoxicity (signal decrease), % at 8.35 µM; 5,600 tested, 14% active;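 active means mean signal decrease across replicates above about 35% based on untreated-well scatter, with enough replicates individually passing, limit read from the data; inconclusive means no rule stated though some were filed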;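 further: 0% = median of neutral control wells and 100% = median of positive control wells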
3T3_cytotox_2: NIH/3T3 (mouse) viability loss; shares compounds with T_cruzi_growth-1; NIH/3T3 viability, CellTiter-Glo ATP luminescence, 90 h; inhibition, % at 24.9 µM; 5,600 tested, 56% active; AID 651744;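 active means mean loss of cell viability signal at or above a set limit, and enough replicates individually reaching it; inconclusive means meets only the mean limit or only the replicate share; inactive means meets neither condition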;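 further: 0% = median of neutral control wells and 100% = median of positive control wells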
Numbers without * were called inactive; u = inconclusive; x = no result given; ! = not confirmed by another sample. The list is not random: actives were taken first. Their share in the collection is about 6.7%.

SMILES T_cruzi_growth-1 C_diff_growth Pf_Dd2_growth T_cruzi_growth-2 T_cruzi_growth-3 NIH3T3_tox 3T3_cytotox_2
O=S(=O)(c1ccc(F)cc1)N1CCCCN2[C@H](CO)[C@H](c3ccc(C#CC4CC4)cc3)[C@H]2C1 101* 56 -50 104* 83 43* 105*
O=C(C[C@@H]1C[C@@H]2c3cc(NS(=O)(=O)c4ccc(F)cc4)ccc3O[C@@H]2[C@@H](CO)O1)N1CCc2ccccc2C1 115* -8 -64 100* 13 16 13
C[C@H]1CCCCO[C@@H](CN(C)C(=O)Nc2ccccc2)[C@@H](C)CN([C@@H](C)CO)C(=O)c2cc(NS(=O)(=O)c3ccc(Cl)cc3)ccc2O1 114* 10 -70 108* 39 -18 -37
C[C@@H](O)C#Cc1ccc2c(c1)O[C@H](CN(C)Cc1ccccc1)[C@@H](C)CN([C@@H](C)CO)S2(=O)=O 40 -4 -49 x x x x
CCCC#Cc1ccc2c(c1)O[C@@H](CN(C)Cc1ccc3c(c1)OCO3)[C@H](C)CN([C@@H](C)CO)S2(=O)=O u 15 x 98* 108* 51* 104*
C[C@H](CO)N1C[C@H](C)[C@H](CN(C)Cc2ccncc2)Oc2c(NC(=O)Nc3ccc4c(c3)OCO4)cccc2C1=O 28 1 1 x x x x
C[C@H]1CN([C@@H](C)CO)S(=O)(=O)c2ccc(C3=CCCCC3)cc2O[C@@H]1CN(C)C(=O)c1ccc(F)cc1 115* -1 -40 110* 102* 47* 96*
C[C@@H]1CCCCO[C@H](CN(C)S(=O)(=O)c2ccc(Cl)cc2)[C@@H](C)CN([C@@H](C)CO)C(=O)c2cc(NC(=O)c3ccncc3)ccc2O1 81 6 -71 x x x x
Cc1ccc(S(=O)(=O)Nc2ccc3c(c2)C(=O)N([C@H](C)CO)C[C@H](C)[C@H](CN(C)S(=O)(=O)c2cn(C)cn2)OCCCC[C@H](C)O3)cc1 21 4 -2 x x x x
C[C@H]1CCCCO[C@H](CN(C)C(=O)c2ccccc2)[C@@H](C)CN([C@@H](C)CO)C(=O)c2cc(NC(=O)Nc3ccc(F)cc3)ccc2O1 77 7 -52 x x x x
COc1ccc(S(=O)(=O)Nc2ccc3c(c2)C(=O)N([C@@H](C)CO)C[C@H](C)[C@@H](CN(C)C(=O)Nc2ccc(C(F)(F)F)cc2)OCCCC[C@H](C)O3)cc1 60 2 -75 x x x x
C[C@@H]1CN([C@@H](C)CO)C(=O)c2cccc(NC(=O)Nc3ccc(C(F)(F)F)cc3)c2O[C@@H]1CN(C)Cc1ccc2c(c1)OCO2 u x -30 105* 13 -7 104*
COCC(=O)Nc1ccc2c(c1)OC[C@@H](C)N(Cc1cc(F)ccc1F)C[C@@H](C)[C@H](OC)CN(C)C2=O 47 x -71 x x x x
C[C@H]1CCCCO[C@H](CN(C)C(=O)Cc2ccccc2)[C@@H](C)CN([C@@H](C)CO)C(=O)c2cc(NC(=O)Nc3ccc4c(c3)OCO4)ccc2O1 115* 1 -71 112* 5 -15 3
C[C@H](CO)N1C[C@H](C)[C@H](CN(C)C(=O)c2ccc(F)cc2)Oc2cc(C3=CCCCC3)ccc2S1(=O)=O 111* 4 -39 101* 61 31 62*
CC(C)NC(=O)Nc1ccc2c(c1)C(=O)N(C)[C@@H]1CC[C@H](CC(=O)NC3CCCCC3)O[C@H]1CO2 12 0 2 x x x x
COc1ccc2c3c([nH]c2c1)[C@H](CO)N(C(=O)CC1CC1)CC31CN(Cc2ccncc2)C1 x -3 -17 x x x x
COc1ccc(NC(=O)N(C)C[C@H]2Oc3c(NS(C)(=O)=O)cccc3C(=O)N([C@@H](C)CO)C[C@H]2C)cc1 -71 -1 -18 x x x x
C[C@@H]1CN([C@H](C)CO)C(=O)c2cc(NS(=O)(=O)c3ccccc3)ccc2O[C@@H]1CN(C)C -3 1 7 x x x x
CC(C)c1ccc(NC(=O)C[C@H]2CC[C@H]3[C@@H](COc4ccc(NC(=O)Nc5ccc(F)c(F)c5)cc4C(=O)N3C)O2)cc1 100* 15 5 103* 78 21 u
O=C(Nc1ccc(F)cc1)N[C@@H]1CC[C@@H](CCNS(=O)(=O)c2cccc(Cl)c2)O[C@@H]1CO -11 -8 19 x x x x
C[C@@H]1CN([C@@H](C)CO)S(=O)(=O)c2ccc(-c3ccccc3)cc2O[C@@H]1CN(C)Cc1ccccc1 121* 3 -15 103* 106* 48* 105*
Cc1noc(C)c1NC(=O)N(C)C[C@@H]1Oc2ccc(NC(=O)C3CCCCC3)cc2CC(=O)N([C@@H](C)CO)C[C@@H]1C -25 2 14 x x x x
C/C=C/c1cnc2c(c1)C(=O)N([C@H](C)CO)C[C@@H](C)[C@@H](CN(C)C(=O)Cc1ccccn1)O2 x 0 19 x x x x
C[C@H]1CN([C@@H](C)CO)S(=O)(=O)c2ccc(C#Cc3ccccc3)cc2O[C@@H]1CN(C)C(=O)Cc1ccccn1 105* -10 -78 105* 35 21 51*
SMILES T_cruzi_growth-1 C_diff_growth Pf_Dd2_growth T_cruzi_growth-2 T_cruzi_growth-3 NIH3T3_tox 3T3_cytotox_2
COc1ccc(C#Cc2ccc([C@@H]3[C@@H](CO)N4CCCCN(Cc5ccccc5F)C[C@@H]34)cc2)cc1 27 22 -53 x x x x
CC(C)CC#Cc1ccc2c(c1)O[C@H](CN(C)Cc1ccccc1)[C@@H](C)CN([C@H](C)CO)S2(=O)=O 106* 12 -71 97* 89 -3 105*
COc1ccccc1NC(=O)N1CCCCN2[C@@H](CO)[C@H](c3ccc(C#CC4CC4)cc3)[C@@H]2C1 x 29 -79 x x x x
N#C[C@@H]1[C@@H](c2ccc(C#CC3CCCCC3)cc2)[C@H](CO)N1S(=O)(=O)c1ccccc1 79 -28 -67 x x x x
CN(C)CC(=O)N[C@@H]1CC[C@H](CCNS(=O)(=O)c2ccccc2)O[C@@H]1CO x -2 11 x x x x
COc1ccc(NC(=O)N(C)C[C@H]2Oc3ccc(NC(=O)CCC(F)(F)F)cc3C(=O)N([C@@H](C)CO)C[C@@H]2C)cc1 -3 0 14 x x x x
COCC(=O)N1CCCCN2[C@H](CO)[C@H](c3ccc(-c4ccc(C)cc4)cc3)[C@@H]2C1 91 -16 10 x x x x
CCCN(C)C[C@@H]1Oc2cc(C#Cc3ccccc3)ccc2S(=O)(=O)N([C@@H](C)CO)C[C@H]1C 26 -1 -44 x x x x
C[C@@H]1CCCCO[C@@H](CN(C)C(=O)C2CCCCC2)[C@H](C)CN([C@H](C)CO)C(=O)c2cc(NC(=O)Nc3ccc(F)cc3)ccc2O1 90 -2 -49 x x x x

Screens from PubChem.
